Laboratory results from PubChem BioAssay (EPA / NIEHS).
The source made the active and inactive calls. Rule for the calls: active = hit-call score of the fitted dose curve at least 0.9, where 1 is the maximum; inactive = score below 0.9.

How the values were obtained:
[1] = APR_HepG2_NuclearSize_72hr: Apredica 72-hour HepG2 Assay for Nuclear Size (AID 2282925); conditions: high-content imaging, actives raise or lower the signal
Summary of the method: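 HepG2 cells dosed 72 h at 0.39–200 uM (10 concentrations, duplicate) in 0.5% v/v DMSO final. Fixed, Hoechst 33342-stained nuclei imaged; nuclear diameter measured by automated image analysis. Bidirectional fit versus DMSO.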

[2] = ATG_CRE_CIS: Attagene CIS-FACTORIAL HepG2 Assay for human cAMP Responsive Element (CRE) binding protein 3 (AID 2282926); conditions: HepG2 CRE cis-reporter, Attagene multiplexed mRNA; actives raise or lower the signal
Summary of the method: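 Transfected HepG2 were treated for 24 hours, then RNA was extracted and reporter cDNA amplified with sequence-specific primers. Labelled fragments were separated by capillary electrophoresis, and the CRE signal was fitted bidirectionally with DMSO as baseline.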

[3] = target: CCAAT/enhancer-binding protein beta (Homo sapiens) (UniProt P17676); test: ATG_C_EBP_CIS: Attagene CIS-FACTORIAL HepG2 Assay for human CCAAT/Enhancer Binding Protein (C/EBP) beta (AID 2282927); conditions: HepG2 Attagene cis-factorial transcription factor reporter; actives raise or lower the signal
Sequence of CCAAT/enhancer-binding protein beta (Homo sapiens) (P17676 whole entry, looked up): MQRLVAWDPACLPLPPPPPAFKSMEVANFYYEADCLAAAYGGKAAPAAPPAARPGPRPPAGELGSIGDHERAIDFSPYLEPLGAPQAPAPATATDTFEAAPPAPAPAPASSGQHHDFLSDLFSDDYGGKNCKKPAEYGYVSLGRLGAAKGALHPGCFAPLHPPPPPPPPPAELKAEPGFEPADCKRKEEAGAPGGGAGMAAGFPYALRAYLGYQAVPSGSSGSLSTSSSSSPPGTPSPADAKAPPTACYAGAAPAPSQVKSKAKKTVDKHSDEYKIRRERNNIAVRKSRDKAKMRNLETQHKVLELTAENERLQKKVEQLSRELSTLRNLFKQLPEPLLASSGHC
Summary of the method: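 Transiently transfected HepG2 (MRTU library, endogenous TF-driven promoters); 24 h dosing; total RNA → oligo(dT) RT → PCR → 6-FAM primer extension → HpaI digest → CE; fit bidirectionally vs DMSO.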

[4] = ATG_CMV_CIS: Attagene CIS-FACTORIAL HepG2 Assay for human CMV (Internal Marker) (AID 2282928); conditions: HepG2 CMV promoter reporter, transcription factor profiling; actives raise or lower the signal;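 note: endpoint acts as a background internal control marker rather than a target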
Summary of the method: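 Endogenous transcription factor activity read in HepG2 via transfected cis-promoter reporter units. After 24 h dosing, reporter mRNA measured by RT-PCR/capillary electrophoresis; gain or loss of signal fit relative to DMSO.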

[5] = ATG_DR4_LXR_CIS: Attagene CIS-FACTORIAL HepG2 Assay for human Liver X Receptor (LXR), DR4 submotif (AID 2282929); conditions: HepG2 Attagene DR4 cis-reporter, mRNA transcription; actives raise or lower the signal
Summary of the method: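 Cells were transfected with multiple reporter transcription units, exposed to chemicals for 24 hours, then lysed for RNA. Reporter mRNA induction was measured by RT-PCR with capillary electrophoresis detection and fitted in both directions relative to DMSO.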

[6] = target: Aryl hydrocarbon receptor (Homo sapiens) (UniProt P35869); test: ATG_Ahr_CIS: Attagene CIS-FACTORIAL HepG2 Assay for human Aryl Hydrocarbon Receptor (Ahr) (AID 2282930); conditions: HepG2 AhR cis-factorial reporter transcription; actives raise or lower the signal
Sequence of Aryl hydrocarbon receptor (Homo sapiens) (P35869 whole entry, looked up): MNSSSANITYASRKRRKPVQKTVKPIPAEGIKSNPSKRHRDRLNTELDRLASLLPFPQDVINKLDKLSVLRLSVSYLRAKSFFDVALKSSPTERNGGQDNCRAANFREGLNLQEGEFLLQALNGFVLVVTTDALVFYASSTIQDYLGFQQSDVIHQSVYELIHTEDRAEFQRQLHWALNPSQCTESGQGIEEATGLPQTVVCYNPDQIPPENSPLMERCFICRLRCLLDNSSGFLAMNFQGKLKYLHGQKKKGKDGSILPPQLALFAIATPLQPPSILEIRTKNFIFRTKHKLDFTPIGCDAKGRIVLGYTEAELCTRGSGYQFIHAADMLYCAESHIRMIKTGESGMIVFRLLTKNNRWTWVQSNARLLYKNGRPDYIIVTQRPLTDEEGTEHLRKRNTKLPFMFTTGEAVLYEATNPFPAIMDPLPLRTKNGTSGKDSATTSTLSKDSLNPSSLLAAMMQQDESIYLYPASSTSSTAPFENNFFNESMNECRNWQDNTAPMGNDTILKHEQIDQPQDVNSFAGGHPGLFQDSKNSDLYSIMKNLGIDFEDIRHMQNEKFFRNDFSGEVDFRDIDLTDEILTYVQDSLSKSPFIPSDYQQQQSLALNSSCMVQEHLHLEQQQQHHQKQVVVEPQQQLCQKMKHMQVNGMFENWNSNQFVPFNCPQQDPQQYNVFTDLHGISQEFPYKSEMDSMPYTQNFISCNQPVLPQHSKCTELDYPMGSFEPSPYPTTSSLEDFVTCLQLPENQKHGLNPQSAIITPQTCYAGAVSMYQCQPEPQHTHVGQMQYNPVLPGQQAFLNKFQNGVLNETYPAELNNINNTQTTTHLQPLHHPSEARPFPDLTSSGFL
Summary of the method: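 Read-out: reporter mRNA quantified by RT-PCR with fluorescent primer extension and capillary electrophoresis. Human HepG2 liver cells carried transfected cis-promoter reporter units and were exposed to chemical for 24 h; gain or loss fitted relative to DMSO.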

[7] = ATG_AP_1_CIS: Attagene CIS-FACTORIAL HepG2 Assay for human Activator Protein 1 (AP-1) (AID 2282931); conditions: HepG2 Attagene cis-factorial AP-1 reporter mRNA; actives raise or lower the signal
Summary of the method: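 Endogenous transcription-factor activity in human HepG2 liver cells is read through a cis-promoter reporter transcript, sampled 24 h after dosing. Detection uses RT-PCR with capillary electrophoresis; values come from bidirectional fitting relative to DMSO.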

[8] = ATG_AP_2_CIS: Attagene CIS-FACTORIAL HepG2 Assay for human Activator Protein 2 (AP-2) (AID 2282932); conditions: HepG2 AP-2 cis-reporter, Attagene transcription factor profiling; actives raise or lower the signal
Summary of the method: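 Multiplexed mRNA reporter assay in HepG2: cis-regulated units report endogenous factor activity after 24 h treatment. Fluorescence from capillary electrophoresis of RT-PCR products gives the signal, with DMSO as baseline.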

[9] = ATG_BRE_CIS: Attagene CIS-FACTORIAL HepG2 Assay for human Bone Morphogenetic Protein (BMP) Response Element (BRE) (AID 2282933); conditions: HepG2 BMP response element reporter, Attagene transcription factor profiling; actives raise or lower the signal
Summary of the method: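 Fluorescence-labelled reporter cDNA fragments, separated by capillary electrophoresis, gave the signal for this component of a 52-readout multiplex. HepG2 cells were transfected, exposed to chemicals for 24 h, and compared with DMSO using bidirectional fitting.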

[10] = target: Retinoic acid receptor alpha (Homo sapiens) (UniProt P10276); test: ATG_DR5_RAR_CIS: Attagene CIS-FACTORIAL HepG2 Assay for human Retinoic Acid Receptor Alpha (RARE), DR5 submotif (AID 2282934); conditions: HepG2 Attagene cis-factorial RARE DR5 reporter, mRNA; actives raise or lower the signal;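 for AC50: reporter responds to endogenous RAR alpha beta and gamma in HepG2 not RARA alone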
Sequence of Retinoic acid receptor alpha (Homo sapiens) (P10276 whole entry, looked up): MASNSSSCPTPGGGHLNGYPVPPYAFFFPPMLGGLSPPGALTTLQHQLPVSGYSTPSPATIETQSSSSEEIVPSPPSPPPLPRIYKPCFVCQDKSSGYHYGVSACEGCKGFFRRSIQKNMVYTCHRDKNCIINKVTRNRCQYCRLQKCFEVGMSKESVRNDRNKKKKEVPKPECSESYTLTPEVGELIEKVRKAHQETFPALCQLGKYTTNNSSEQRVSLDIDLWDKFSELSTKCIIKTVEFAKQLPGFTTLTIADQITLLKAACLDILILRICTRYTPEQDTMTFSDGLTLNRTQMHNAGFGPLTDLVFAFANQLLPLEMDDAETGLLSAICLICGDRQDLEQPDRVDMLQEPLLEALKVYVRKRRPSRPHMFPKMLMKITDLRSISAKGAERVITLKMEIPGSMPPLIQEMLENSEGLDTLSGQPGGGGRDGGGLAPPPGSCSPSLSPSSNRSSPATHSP
Summary of the method: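 Read-out: DR5-driven reporter transcript measured by RT-PCR, 6-FAM primer extension, HpaI digest and capillary electrophoresis. Human HepG2 liver cells carry transiently transfected cis-element reporter constructs; dosing lasts 24 h. Gain or loss of signal fitted against DMSO baseline.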

[11] = ATG_E_Box_CIS: Attagene CIS-FACTORIAL HepG2 Assay for human Enhancer Box (E-box) (AID 2282936); conditions: HepG2 E-box cis-reporter transcription, actives raise or lower the signal
Summary of the method: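 First, HepG2 cells receive multiple cis-regulated reporter constructs by transient transfection. Next, chemicals are applied for 24 h. Finally, reporter mRNA is quantified via RT-PCR and capillary electrophoresis, with DMSO as baseline.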

[12] = ATG_M_61_CIS: Attagene CIS-FACTORIAL HepG2 Assay for M61 Transcription Factor (Internal Marker) (AID 2282937); conditions: HepG2 Attagene CIS-FACTORIAL M61 internal marker reporter; actives raise or lower the signal
Summary of the method: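 Cells were transfected with reporter units under cis-regulatory promoters, treated with chemicals for 24 h, then lysed for RNA. Reporter transcripts were quantified by RT-PCR and capillary electrophoresis, and activity was fitted bidirectionally against DMSO.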

[13] = ATG_EGR_CIS: Attagene CIS-FACTORIAL HepG2 Assay for human Early Growth Response 1 (EGR1) (AID 2282938); conditions: HepG2 Attagene CIS-FACTORIAL EGR reporter mRNA; actives raise or lower the signal
Summary of the method: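 Endogenous TF activity in HepG2 liver cells was gauged through cis-promoter reporter constructs transiently transfected. After 24 h dosing, reporter mRNA was quantified by RT-PCR and capillary electrophoresis, and curves fitted in both directions versus DMSO.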

[14] = ATG_M_19_CIS: Attagene CIS-FACTORIAL HepG2 Assay for M19 Transcription Factor (Internal Marker) (AID 2282939); conditions: HepG2 Attagene CIS-FACTORIAL M19 internal marker reporter; actives raise or lower the signal
Summary of the method: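 HepG2, MRTU transient transfection, 24 h dosing. Total RNA → RT-PCR → 6-FAM primer extension → HpaI digest → CE fluorescence. Bidirectional curve fit, DMSO negative control.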

[15] = ATG_ERE_CIS: Attagene CIS-FACTORIAL HepG2 Assay for Estrogen Response Element (ERE) (AID 2282940); conditions: HepG2 ERE cis-reporter, Attagene RNA transcript; actives raise or lower the signal
Summary of the method: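 After a 24 h chemical treatment, RNA from reporter-transfected HepG2 cells is reverse-transcribed, PCR-amplified and fluorescently labelled. Fragments separated by capillary electrophoresis give reporter signal; DMSO serves as negative control.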

[16] = ATG_Ets_CIS: Attagene CIS-FACTORIAL HepG2 Assay for human Erythroblast Transformation Specific (ETS) (AID 2282941); conditions: HepG2 ETS cis-reporter transcription, actives raise or lower the signal
Summary of the method: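 Steps: transfect HepG2 with multiple reporter units; treat compound 24 h; isolate RNA, DNase-treat, reverse-transcribe; PCR-amplify, label with 6-FAM, digest with HpaI; separate by capillary electrophoresis. Activity fitted both directions versus DMSO.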

[17] = target: Hepatocyte nuclear factor 3-beta (Homo sapiens) (UniProt Q9Y261); test: ATG_FoxA2_CIS: Attagene CIS-FACTORIAL HepG2 Assay for human Forkhead box A2 (FOXA2) (AID 2282942); conditions: HepG2 cis-reporter transcription factor activity, 24 h; actives raise or lower the signal
Sequence of Hepatocyte nuclear factor 3-beta (Homo sapiens) (Q9Y261 whole entry, looked up): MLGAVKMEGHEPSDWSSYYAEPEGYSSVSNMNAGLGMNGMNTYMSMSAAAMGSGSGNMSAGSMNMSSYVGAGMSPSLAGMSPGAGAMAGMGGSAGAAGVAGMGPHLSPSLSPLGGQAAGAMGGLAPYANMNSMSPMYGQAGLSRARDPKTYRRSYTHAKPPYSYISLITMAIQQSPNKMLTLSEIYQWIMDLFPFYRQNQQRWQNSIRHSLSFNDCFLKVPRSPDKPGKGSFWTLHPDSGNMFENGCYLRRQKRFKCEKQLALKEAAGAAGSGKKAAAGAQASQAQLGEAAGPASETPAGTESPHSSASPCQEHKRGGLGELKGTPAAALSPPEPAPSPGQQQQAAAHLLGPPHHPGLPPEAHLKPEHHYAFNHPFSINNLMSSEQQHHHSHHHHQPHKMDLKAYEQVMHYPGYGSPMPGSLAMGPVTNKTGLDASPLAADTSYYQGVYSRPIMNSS
Summary of the method: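 Endogenous transcription factor activity was read in HepG2 cells carrying transiently transfected cis-promoter reporter units. After 24 h dosing, reporter mRNA was quantified by RT-PCR and capillary electrophoresis, and values fitted bidirectionally versus DMSO.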

[18] = ATG_FoxO_CIS: Attagene CIS-FACTORIAL HepG2 Assay for human Forkhead box O (FoxO) (AID 2282943); conditions: HepG2 Attagene cis-reporter, FoxO element, mRNA; actives raise or lower the signal
Summary of the method: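 Read-out: fluorescence of 6-FAM-labelled reporter cDNA fragments resolved by capillary electrophoresis. Transiently transfected HepG2 cells were dosed for 24 h; activity fitted in both directions relative to DMSO controls.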

[19] = ATG_GATA_CIS: Attagene CIS-FACTORIAL HepG2 Assay for human GATA Binding Protein (AID 2282944); conditions: HepG2 GATA cis-element reporter, Attagene multiplex mRNA; actives raise or lower the signal
Summary of the method: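 Cells: HepG2, transiently transfected with cis-regulated reporter transcription units. Exposure: 24 h. Detection: RT-PCR plus capillary electrophoresis of FAM-labeled fragments. Analysis: bidirectional, DMSO as baseline.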

[20] = target: Transcription factor E2F1 (Homo sapiens) (UniProt Q01094); test: ATG_E2F_CIS: Attagene CIS-FACTORIAL HepG2 Assay for human E2F Transcription Factor 1 (AID 2282935); conditions: HepG2 Attagene cis-reporter, E2F reporter RNA transcripts; actives raise or lower the signal
Sequence of Transcription factor E2F1 (Homo sapiens) (Q01094 whole entry, looked up): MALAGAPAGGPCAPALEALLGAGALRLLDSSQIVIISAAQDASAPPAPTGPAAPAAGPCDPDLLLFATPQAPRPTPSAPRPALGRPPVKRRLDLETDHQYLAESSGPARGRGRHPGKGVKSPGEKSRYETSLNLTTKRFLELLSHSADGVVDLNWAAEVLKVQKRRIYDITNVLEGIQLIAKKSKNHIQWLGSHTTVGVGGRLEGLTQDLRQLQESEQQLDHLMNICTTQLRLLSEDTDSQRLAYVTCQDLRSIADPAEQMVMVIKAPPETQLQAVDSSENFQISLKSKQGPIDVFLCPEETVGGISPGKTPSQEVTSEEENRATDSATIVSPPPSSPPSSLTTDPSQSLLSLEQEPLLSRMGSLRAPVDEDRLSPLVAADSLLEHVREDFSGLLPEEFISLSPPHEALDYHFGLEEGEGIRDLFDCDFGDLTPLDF
Summary of the method: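 Measures reporter transcript levels via RT-PCR with capillary electrophoresis detection in HepG2 cells harboring cis-regulated reporter units; 24 h post-dose; bidirectional curve fitting with DMSO as baseline.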

Measured: AC50

CNC(=O)Oc1cccc2ccccc12
active: [4] 50 µM | [6] 6.71 µM | [9] 23.6 µM | [11] 9.92 µM | [15] 50 µM
not listed: [20]
inactive: all other assays above

C=C(C)CN(CC)c1c([N+](=O)[O-])cc(C(F)(F)F)cc1[N+](=O)[O-]
active: [5] 50 µM | [10] 18.4 µM | [15] 31.2 µM
not listed: [16] | [20]
inactive: all other assays above

CC(C)C1(C)N=C(c2ncccc2C(=O)O)NC1=O (stereo not given)
not listed: [10] | [11] | [16]
inactive: all other assays above

Nc1c(Cl)c(Cl)nc(C(=O)O)c1Cl
active: [6] 31.3 µM
not listed: [10] | [11]
inactive: all other assays above

OC(c1ccc(Cl)cc1)(c1ccc(Cl)cc1)C(Cl)(Cl)Cl
not listed: [6] | [20]
inactive: all other assays above

CC(C)Nc1nc(Cl)nc(NC(C)C)n1
not listed: [10] | [16]
inactive: all other assays above

CC(C)NC(=O)N1CC(=O)N(c2cc(Cl)cc(Cl)c2)C1=O
active: [6] 4.87 µM | [15] 20.6 µM
not listed: [10] | [11] | [16]
inactive: all other assays above
